This is a sample that favours compounds with a hit; in the whole collection about 7.5% have one here.
SMN2 splice up: increases expression of the SMN2 splice variant. 210,000 compounds, 2.8% hits. Potency, µM (series often up to 46.1 µM), for inactives: at the top dose activity change, positive = activation, most hits filed as activators. HEK293 SMN2-luciferase splicing reporter, luminescence, 30-36 h; also: % of control where 0% means no effect; nearly all actives have a fitted effect of over 55% in size
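qHTS luciferase splicing reporter: luminescence rises when SMN2 exon 7 is included in transfected HEK293 cells. Compound exposure lasted 30-36 h at 37C, with 4.5 mM final sodium butyrate as control, followed by a ONE-Glo read.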
ELG1 genotox: genotoxicity induction in ELG1-luciferase HEK293T cells; AID 504466; HEK293T ELG1-luciferase reporter, luminescence, 16 h; 330,000 compounds, 1.3% hits; Potency, µM (titrated, usually from 46 µM), for the others: at the highest dose activity change, positive = activation, most hits filed as activators; also: % of control where 0% means no effect; nearly all actives have a fitted effect of over 60% in size
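HEK293T cells expressing luciferase-tagged ELG1 were treated with compound or DMSO for 16 hr at 37°C. Luciferase activity was then read after 30 min with ONE-Glo at room temperature; rising signal flags genetic stress.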
KinaseGlo FLuc: counter-screen: inhibitors of Kinase-Glo firefly luciferase. Potency, µM (top dose mostly 38.3 µM), for the others: top-dose activity change, negative = inhibition, actives largely listed as inhibitors. Q27757. 200,000 compounds, 0.28% hits. Kinase-Glo luciferase, ATP luminescence, 8 min; also: % is scaled to controls: 0 for no effect and ±100 for the full control effect; nearly all actives have a fitted effect of over 60% in size
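Inhibition of Kinase-Glo luciferase light generation was assessed at 10 uM ATP in pH 7.2 imidazole buffer, with luminescence measured after eight minutes at ambient temperature.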
NPC1 prom act: activators of NPC1 promoter. Huh7 NPC1 promoter luciferase reporter, 24 h. Potency, µM (titrated, usually from 9.22 µM), without a hit: at the highest dose activation, actives largely listed as activators. 320,000 compounds, 2.4% hits; also: % of control where 0% means no effect; nearly all actives have a fitted effect of over 60% in size
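Huh7 reporter cells (NPC1 promoter driving luciferase) are dosed with compound for 24 h at 37 °C, 5% CO2; luciferase detection reagent is then added and luminescence measured after 10 min at ambient temperature.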
Rab9 prom act: Rab9 promoter activation | 320,000 compounds, 2.8% hits | Potency, µM (doses to about 9.22 µM), for inactives: at the highest dose activation, negative = inhibition, usual class: activators | AID 485297 | Huh7 Rab9 promoter-luciferase reporter, luminescence, 24 h; also: % of control where 0% means no effect; nearly all actives have a fitted effect of over 60% in size
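Using Huh7 cells stably transfected with Rab9 promoter–luciferase, compounds were incubated 24 h at 37 °C, 5% CO2; luciferase luminescence was read 10 min after reagent addition.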
FLuc counter: inhibits or activates purified firefly luciferase, miR-21 counter-screen. P08659. purified FLuc, Km substrates, luminescence inhibition. Potency, µM (top dose mostly 57.5 µM), inactives show at the top dose activity change, negative = inhibition, most hits filed as inhibitors. 360,000 compounds, 6.9% hits;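 also: plate controls were vehicle for no effect and reference inhibitor for full effect; nearly all actives have a fitted effect of over 55% in size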
Target sequence (P08659 whole entry, looked up): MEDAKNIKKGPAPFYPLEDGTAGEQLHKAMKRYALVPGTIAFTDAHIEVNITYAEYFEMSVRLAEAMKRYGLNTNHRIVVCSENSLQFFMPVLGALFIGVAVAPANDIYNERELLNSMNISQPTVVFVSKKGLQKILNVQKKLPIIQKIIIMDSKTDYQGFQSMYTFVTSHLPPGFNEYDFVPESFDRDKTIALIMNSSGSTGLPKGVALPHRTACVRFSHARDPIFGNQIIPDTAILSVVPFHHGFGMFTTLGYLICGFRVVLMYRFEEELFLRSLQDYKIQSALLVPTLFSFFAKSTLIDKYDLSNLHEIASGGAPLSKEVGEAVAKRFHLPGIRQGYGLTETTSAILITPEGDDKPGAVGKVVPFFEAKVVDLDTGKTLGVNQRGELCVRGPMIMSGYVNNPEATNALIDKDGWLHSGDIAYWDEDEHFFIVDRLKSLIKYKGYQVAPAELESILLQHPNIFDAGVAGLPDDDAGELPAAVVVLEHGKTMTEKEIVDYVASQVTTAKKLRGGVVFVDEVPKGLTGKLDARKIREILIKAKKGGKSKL
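Purified P. pyralis luciferase (10nM final) with 10uM D-luciferin and 10uM ATP (Km levels) in 50mM Tris acetate pH 7.5, 10mM Mg acetate, 0.01% Tween-20, 0.05% BSA; qHTS 6-point titration, ~60 µM downward; luminescence read.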
The depositor's hits bear a star; ? = inconclusive; · = no result shown; [ ] = remark or other dose. Calls follow the shape of the dose curve; as a rule, active = well fitted curve in the direction sought with a large enough effect; inconclusive = small, poorly fitted or top-dose-only effect, or another doubt; inactive = no such curve, though single readings can be large; an effect the other way counts as inactive or inconclusive. Potency is read from the fitted curve at half-maximal effect.

SMILES	SMN2 splice up	ELG1 genotox	KinaseGlo FLuc	NPC1 prom act	Rab9 prom act	FLuc counter
COc1ccc([N+](=O)[O-])cc1N(CC(=O)NCC1CCCO1)S(C)(=O)=O (stereo not given)	-22%	2%	27%	-1%	-1%	0%
O=C1C2C3C=CC(CC3)C2C(=O)N1c1ccc2c(c1)OCO2 (stereo not given)	-16%	1%	3%	0%	6%	17µM*
CN(C)CCN(C(=O)c1ccco1)c1nc2cc3c(cc2s1)OCCO3	·	18µM*	·	18%	18%	-12%
CC1(C)Cc2c(sc(NC(=O)c3ccco3)c2C(=O)O)CO1	?	?	-9%	?	?	6.7µM*
O=C(OCC(=O)N1N=C(c2ccc(Cl)cc2)CC1c1ccco1)c1cccnc1 (stereo not given)	·	13%	·	·	·	·
C/C(=N\NC(=O)c1ccccc1C)c1cccnc1	·	3%	·	17%	29%	?
CCOc1ccc(OCc2ccc(C(=O)NCc3cccnc3)o2)cc1	-32%	1%	-2%	20%	20%	-8%
O=C(NCCc1ccccc1)c1ccc(NCC2CCCO2)c([N+](=O)[O-])c1 (stereo not given)	10µM*	?	5%	?	?	?
CCOC(=O)Cc1csc(-n2sc3ccccc3c2=O)n1	-1%	?	-7%	22%	28%	9.5µM*
O=C(NCc1ccc2c(c1)OCO2)c1ccc2c(c1)N(Cc1cccc(Cl)c1)C(=O)c1ccccc1S2=O (stereo not given)	·	·	·	·	·	-2%
O=C(c1ccc(-c2cccc(Cl)c2)o1)N1CCN(c2ccc([N+](=O)[O-])cc2)CC1	-14%	7%	0%	1%	0%	2%
O=C(/C=C/Nc1ccc(Br)cn1)c1cccc(OC(F)F)c1	·	?	·	2.8µM*	2.2µM*	2.7µM*
COc1ccc(NS(=O)(=O)c2ccc3oc(=O)c4[nH]c(=O)c(=O)n(C)c4c3c2)cc1	·	1%[9.26 µM]	·	2%	3%	6%
Cc1ccc(-n2c(-c3ccc(Br)cc3)nc3c(cnn3-c3ccccc3)c2=O)cc1	-6%	·	·	·	·	-5%
O=[N+]([O-])c1cc(Cl)cc(/C=N/Nc2nc3ccccc3s2)c1O	·	0%	-7%	-2%	-7%	?
NC=O	-10%	·	·	·	·	·
CCN(C(=O)COC(=O)c1cccc(NS(=O)(=O)c2ccc(F)c(F)c2)c1)C1CCS(=O)(=O)C1 (stereo not given)	7%	1%	4%	-8%	-1%	3%
Cc1ccc(CCNC(=O)C2COc3ccccc3C2)cc1 (stereo not given)	·	·	·	·	·	-6%
Oc1ccc(Cl)cc1/C=C/c1ccc2cccc(O)c2n1	8%	?	3%	-21%	-15%	21µM*
Cc1cccn2cc(-c3ccc(S(=O)(=O)N4CCOCC4)cc3)nc12	-19%	-6%	12%	0%	-3%	-1%
Cc1cc(=O)n(CCc2ccccc2)c(O)c1C#N	1%	3%	-1%	20%	?	13µM*
Cc1ccccc1CNC(=O)CN1C(=O)C2CCCCN2c2ccc(C(=O)N3CCCC3)cc21 (stereo not given)	·	·	·	·	·	-8%
COc1ccc(NC(=O)c2ccc3snnc3c2)cc1OC	6%	·	·	·	·	-17%
COc1cc(/C=C(/C#N)c2nc(-c3cc4ccccc4oc3=O)cs2)cc([N+](=O)[O-])c1O	·	-1%	·	-2%	-1%	12µM*
COc1ccccc1C(=O)c1nc2ccccc2n1C	·	0%	·	29%	1%	1%
SMILES	SMN2 splice up	ELG1 genotox	KinaseGlo FLuc	NPC1 prom act	Rab9 prom act	FLuc counter
O=C(c1ccc(-c2ccccc2)cc1)C1CCCN(Cc2ccncc2)C1 (stereo not given)	·	?	-2%	4µM*	1.3µM*	7.6µM*
COc1ccc(C(=O)Nc2nc3ccc(OC)cc3s2)cc1	·	?	·	2.5µM*	?	1.7µM*
O=c1oc(-c2cccs2)nc2scc(-c3cccs3)c12	11µM*	0%	4%	7%	14%	7.6µM*
CC(C)CC[n+]1ccccc1/C=C/c1ccc(N(C)C)cc1	·	-11%	·	-40%	-41%	3%
CCc1ccc(Nc2nnc(SCC(=O)Nc3ccc(C(=O)O)cc3)s2)cc1	·	6%	·	18%	18%	0.54µM*
COc1ccc2[nH]c3c(N4CC(C)OC(C)C4)ncnc3c2c1 (stereo not given)	-6%	-2%	3%	-3%	-7%	-16%
COc1ccc(-c2cnc(C)o2)cc1S(=O)(=O)Nc1ccc(F)cc1F	·	·	·	·	·	4%
Cc1ccc(C2c3c(oc4ccccc4c3=O)C(=O)N2c2nnc(C)s2)cc1 (stereo not given)	·	·	·	·	·	0%
O=C(Nc1ccc(OC(F)(F)F)cc1)c1[nH]ncc1[N+](=O)[O-]	?	1%	-1%	13%	19%	?
O=C1N=C(N2CCCCC2)S/C1=C\c1cn[nH]c1-c1ccccc1	?	-1%	1%	21%	15%	7.6µM*
Clc1ccc(-n2nnc(-c3cccnc3Cl)n2)cn1	·	?	·	?	?	13µM*
COc1ccc(-c2csc(N(C)C(=O)c3cccs3)n2)cc1	·	15%	2%	?	2.5µM*	6µM*
Cc1ccc(C)c(NC(=O)CSc2nnc3[nH]c(=O)cc(-c4ccccc4)n23)c1	·	·	·	·	·	0.95µM*
O=c1[nH]cnc2c1nc(Cl)n2C1OC(CO)C(O)C1O (stereo not given)	-5%	·	0%	·	·	·
Nc1nc2nc(-c3ccccc3)cc(=O)n2[nH]1	0%	-7%	-6%	0%	17%	12µM*
COc1ccc2oc(=O)c(C(=O)Nc3ccccc3-c3ccccc3)cc2c1	-1%	-6%	4%	0%	0%	5%
O=C(/C=C/c1ccc([N+](=O)[O-])cc1)Nc1cccc(C(=O)Nc2ccccc2C(=O)O)c1	·	-9%	·	-3%	-6%	5.4µM*
O=C(OCc1ccccc1)c1cccc(-c2nnn(Cc3ccccc3)n2)c1	7.9µM*	?	-6%	27%	17%	-3%
CC(=O)c1ccc(NC(=O)CSc2nc(C3CCCC3)nc3c2c(=O)n(C)c(=O)n3C)cc1	·	·	·	·	·	-3%
CCOC(=O)c1sc(NC(=O)c2ccc(S(=O)(=O)N(C)C)cc2)cc1C	-19%	-20%	2%	-10%	-6%	-26%
CC(C)(C)OC(=O)N1CCC(c2c(C(=O)NCCN3CCC(Cc4ccccc4)CC3)cnn2-c2ccc(F)cc2)CC1	·	·	·	·	·	4%
CCCC(=O)Nc1ccc(-c2nc3cc(C)ccc3o2)cc1	1.3µM*	?	0%	0.5µM*	0.5µM*	0.54µM*
O=C(c1ccco1)N1N=C(c2ccccc2)CC1c1ccc2nccnc2c1 (stereo not given)	·	3%	·	-3%	-1%	17µM*
Nc1c(-c2ccccn2)cnn1-c1nc(-c2ccc(F)cc2)cs1	-2%	9%	-3%	24%	7%	9.5µM*
CC1CN(C(=O)c2ccc(COc3ccccc3Cl)o2)CC(C)O1 (stereo not given)	·	-2%	·	-1%	-3%	-3%
O=C(CS(=O)(=O)c1ccccc1)c1cc2cc(F)ccc2oc1=O	·	3%	·	12%	-1%	1.9µM*
Cc1cc(-c2ccccc2)nc(N/N=C/c2ccco2)n1	13%	7%	-2%	?	?	12µM*
Cc1ccc(-n2c(C)cc(C(=O)COc3c(CO)cc(F)cc3CO)c2C)cc1C	-52%	-5%	-4%	0%	-1%	24µM*

Screens deposited in PubChem BioAssay by National Center for Advancing Translational Sciences (NCATS).
